The source of these data is article PMC4336329 (PLoS ONE, 2015).

Among all 310,000 compounds or so, about 14,000 (4.5%) showed an effect of 50% or more. The effect is printed as a negative number. Shown is part of a subset that was picked to be rich in strong results.
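Note: peak tail current of the secondary pulse compared with the same well before compound.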

In the assay the target is human ether-à-go-go-related gene (hERG) potassium channel (human, UniProt Q12809). Kind of assay: primary screen, population patch clamp on CHO cells stably expressing hERG; higher = less effect of the substance.
Sequence of human ether-à-go-go-related gene (hERG) potassium channel (Q12809 whole entry, looked up): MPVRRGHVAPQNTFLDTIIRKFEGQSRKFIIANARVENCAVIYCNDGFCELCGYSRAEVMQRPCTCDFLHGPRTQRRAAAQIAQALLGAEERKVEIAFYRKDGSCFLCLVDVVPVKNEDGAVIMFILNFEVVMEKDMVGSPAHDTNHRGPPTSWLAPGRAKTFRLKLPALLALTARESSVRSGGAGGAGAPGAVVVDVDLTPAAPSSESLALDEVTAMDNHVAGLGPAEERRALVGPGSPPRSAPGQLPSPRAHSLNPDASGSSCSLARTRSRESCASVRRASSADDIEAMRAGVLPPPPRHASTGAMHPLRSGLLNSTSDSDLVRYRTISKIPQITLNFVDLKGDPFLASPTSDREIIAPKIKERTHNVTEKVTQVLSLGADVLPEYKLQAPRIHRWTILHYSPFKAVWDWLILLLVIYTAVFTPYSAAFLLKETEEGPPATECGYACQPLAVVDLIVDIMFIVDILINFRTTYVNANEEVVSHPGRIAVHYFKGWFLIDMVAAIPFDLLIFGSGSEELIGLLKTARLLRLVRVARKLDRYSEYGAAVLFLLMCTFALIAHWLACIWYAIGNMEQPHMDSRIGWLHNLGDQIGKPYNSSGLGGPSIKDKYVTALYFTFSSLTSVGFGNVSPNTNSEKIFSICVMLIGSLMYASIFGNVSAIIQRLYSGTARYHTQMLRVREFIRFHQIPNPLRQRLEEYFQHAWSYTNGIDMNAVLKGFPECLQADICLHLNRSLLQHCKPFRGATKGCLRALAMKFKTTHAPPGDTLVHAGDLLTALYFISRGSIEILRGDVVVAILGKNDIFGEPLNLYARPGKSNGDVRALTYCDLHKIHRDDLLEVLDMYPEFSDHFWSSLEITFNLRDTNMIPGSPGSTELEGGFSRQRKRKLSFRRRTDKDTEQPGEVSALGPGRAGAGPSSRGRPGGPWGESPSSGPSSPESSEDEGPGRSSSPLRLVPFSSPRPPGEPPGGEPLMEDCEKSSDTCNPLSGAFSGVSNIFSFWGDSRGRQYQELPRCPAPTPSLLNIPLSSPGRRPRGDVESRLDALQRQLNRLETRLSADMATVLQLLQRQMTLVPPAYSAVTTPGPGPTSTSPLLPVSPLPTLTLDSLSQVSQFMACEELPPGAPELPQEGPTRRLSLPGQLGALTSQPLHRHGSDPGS
With `COc1cc2ccccc2cc1C(=O)Nc1ccncc1`, the “hERG current change (%, negative = inhibition) at 10uM” value was -24.8%. Turning to `CCOc1ccccc1NC(=O)[C@@H](NC(=O)c1ccccc1F)C(C)C`, the “hERG current change (%, negative = inhibition) at 10uM” value is on record as -6.35%. For `Cc1csc(C(C#N)C(=O)c2ccncc2)n1` (stereo not shown) the value was 19.2%; for `N#Cc1ccc(-c2ccc(OCC(=O)NCC(=O)Nc3ccc(F)c(F)c3F)cc2)cc1`, -7.98%. As for `CC(=O)NCCc1ccc(S(=O)(=O)NCc2ccc3c(c2)OCO3)cc1`, the “hERG current change (%, negative = inhibition) at 10uM” value is listed as 2.45%. For `COCCn1c(-c2ccc(Br)cc2)csc1=Nc1cccnc1` the value was -14.2%.

For `COc1cccc(C(=O)NC2CC3CCCC(C2)N3S(=O)(=O)c2ccccc2)c1` (stereo not shown), the “hERG current change (%, negative = inhibition) at 10uM” value is -75.8%. Regarding `O=C(c1ccccc1)c1ccc(N2CCN(C(=O)c3cccc(F)c3F)CC2)c(F)c1`, the “hERG current change (%, negative = inhibition) at 10uM” value is -37.9%.

With `CC(C)(C)C(=O)/C=C(\N)c1ccncc1`, the “hERG current change (%, negative = inhibition) at 10uM” value was 1.74%.

On to `OCCC1CN(Cc2ccn[nH]2)CCN1Cc1ccc(F)c(F)c1` (stereo not shown), for which the “hERG current change (%, negative = inhibition) at 10uM” value was 9.54%.

In the case of `CCCN(CC(=O)Nc1ccccc1OC)C(=O)c1cc(-c2cccs2)nn1-c1ccccc1`, the “hERG current change (%, negative = inhibition) at 10uM” value amounted to -9.02%.

`CC(=O)N1CCC(=NNC(=O)CSc2cc(C)c(Br)cc2C)CC1`: the “hERG current change (%, negative = inhibition) at 10uM” value is 6.38%. As to `CC1(c2ccc(OC(F)F)cc2)NC(=O)N(CC(=O)Nc2ccc3c(c2)OCO3)C1=O` (stereo not shown), the “hERG current change (%, negative = inhibition) at 10uM” value was -36.5%. For `Cc1nc2c(C#N)cnn2c2c1CCNN2C` the value was -1.38%; for `Brc1ccc2c(c1)OCCOCCOCCOCCOCCOCCO2`, -70.8%; for `COc1ccc2[nH]c3c(=O)n(CCN4CCOCC4)cnc3c2c1`, -2.38%. For `Cc1ccccc1NS(=O)(=O)c1ccc2c3c(cccc13)C(=O)N2C` the value was -4.02%; for `O=C(Nc1ccc(F)cc1)C1CCN(C(=O)c2ccc([N+](=O)[O-])cc2)CC1`, -4.16%; for `CCOC(=O)c1cc2c(=O)n3ccccc3nc2n(C(C)C)c1=NC(=O)c1c(-c2ccccc2Cl)noc1C`, 24.3%. For `CCC(=O)/C=C1\Sc2ccc(OC)cc2N1CCO` the value was -0.298%; for `Cc1ccc(SCc2cn3c(C)cc(C)nc3n2)cc1`, -67.1%. As to `CCC(=O)N1CCN(CCN=CC2=C(O)CC(c3cccs3)CC2=O)CC1` (stereo not shown), the “hERG current change (%, negative = inhibition) at 10uM” value is given as -9.43%.

In the case of `CCOC(=O)c1cnc2ccc(C(=O)OC)cc2c1NCCCN1CCOCC1`, the “hERG current change (%, negative = inhibition) at 10uM” value is reported as -60.5%. `CCCC(NC(=O)COc1cc2c(c3oc(=O)cc(C)c13)CCC(C)(C)O2)C(=O)O` (stereo not shown): the “hERG current change (%, negative = inhibition) at 10uM” value stood at 18.4%.

Take `O=C(Nn1c(C2CCCCC2)nc2ccccc2c1=O)c1ccc(Cl)c([N+](=O)[O-])c1`: the “hERG current change (%, negative = inhibition) at 10uM” value is reported as -9.26%. For `Cc1ccc(C(CNS(=O)(=O)c2ccc([N+](=O)[O-])cc2)N2CCN(C)CC2)cc1` (stereo not shown) the value was -66.8%. For `CCC(C)(C)n1nnnc1C(c1ccc(C)cc1)N1CCN(C(=O)c2ccco2)CC1` (stereo not shown), the “hERG current change (%, negative = inhibition) at 10uM” value was -45.8%.

`COc1ccc(C(=O)CCN2CCc3cc(OC)c(OC)cc3C2)cc1.Cl`: the “hERG current change (%, negative = inhibition) at 10uM” value was -69.1%. `CCC(C)NC(=S)Nc1ccc2nc(N3CCOCC3)cc(C)c2c1` (stereo not shown): the “hERG current change (%, negative = inhibition) at 10uM” value turned out to be 5.86%. For `Cc1nnc(SCC(=O)NCc2ccco2)n1-c1ccccc1` the value was 26.1%; for `Cc1ccc(CN2CCN(C/C=C/c3ccc(F)cc3)CC2CCO)o1` (stereo not shown), -54.5%; for `CCOc1ccccc1NC(=O)C(c1ccccc1)N1CCN(CC(=O)N2CCOCC2)CC1` (stereo not shown), -76.1%. For `CN(CC(=O)Nc1ccccc1C(F)(F)F)C(=O)CCc1nc2sc3c(c2c(=O)[nH]1)CCCC3` the value was 7.94%; for `OC(CN=c1sc2ccccc2n1CC(O)COc1ccccc1)COc1ccccc1` (stereo not shown), -1.46%. For `COC(=O)c1cc(Br)c(=O)n(Cc2ccncc2)c1` the value was -1.41%; for `COc1cc(/C=C/C(=O)NCc2cccnc2)cc(OC)c1OC`, 0.841%. Take `CCCc1ccc2oc(C(=O)N(C)Cc3nccs3)c(C)c2c1`: the “hERG current change (%, negative = inhibition) at 10uM” value was found to be -48.3%. For `Cc1ccccc1NC(=O)CSc1ccc2nnc(-c3ccccn3)n2n1` the value was -23.8%; for `Cc1cc(Cl)c2oc(C(=O)N3CCN(c4cccc(C)n4)CC3)c(C)c2c1`, 16.3%.

As to `CCCCn1c(SCC(=O)Nc2cc(NC(=O)c3ccco3)ccc2C)nc2ccccc2c1=O`, the “hERG current change (%, negative = inhibition) at 10uM” value was -8.62%.

Take `FC(F)Oc1ccc(NC(=S)Nc2ccc3cn[nH]c3c2)cc1`: the “hERG current change (%, negative = inhibition) at 10uM” value is -79.5%.

On to `C=CCc1ccc(OCC(O)COc2ccc(CC=C)cc2OC)c(OC)c1`, for which the “hERG current change (%, negative = inhibition) at 10uM” value is -24.5%. For `Cc1ccccc1N1CCN(C2CCCN(C(=O)c3cn4c(C)cccc4n3)C2)CC1` (stereo not shown) the value was -58.1%; for `COc1ccc(C(=O)NCc2nnc(SCC(=O)NO)n2Cc2ccccc2)cc1`, -5.01%.

On to `CCc1ccc(S(=O)(=O)NCCc2cn3cccc(C)c3n2)s1`, for which the “hERG current change (%, negative = inhibition) at 10uM” value is -16.2%. For `Cc1ccccc1NC(=O)CN1C(=O)N/C(=C\c2ccc(N3CCOCC3)c(F)c2)C1=O` the value was 10.8%. In the case of `Cc1ccc(NC(=O)c2cc(S(=O)(=O)c3ccccc3)ccc2Cl)cc1`, the “hERG current change (%, negative = inhibition) at 10uM” value came to -15.4%. For `CCNS(=O)(=O)c1ccc(CCC(=O)NCc2ccncc2)cc1` the value was 2.58%; for `CCOC(=O)C1CCN(C(=O)CN(c2cccc(C(F)(F)F)c2)S(C)(=O)=O)CC1`, -25.9%; for `O=C(c1cc(-c2ccc(Cl)s2)nc2ccccc12)N1CCOCC1`, -17%. As for `O=C(CSc1nnc(C2CC2)n1C1CC1)Nc1cccc(Br)c1`, the “hERG current change (%, negative = inhibition) at 10uM” value is given as -75.1%. For `Cc1ccc(CNC(=O)COC(=O)c2ccc(Cl)c(N)c2)cc1` the value was -3.37%. For `COc1ccc(N2CCN(CCOc3ccc4c(C)cc(=O)oc4c3)CC2)cc1` the value was -26.1%; for `OC(CN1CCN(c2ncc(C(F)(F)F)cc2Cl)CC1)c1ccccc1` (stereo not shown), -58%; for `Cc1ccc(Nc2nnc(SCC(=O)Nc3ncc(S(=O)(=O)c4ccc([N+](=O)[O-])cc4)s3)s2)cc1`, -14.5%.

Consider `CCOC(=O)C(C)Oc1ccc(OCc2ccccc2)cc1` (stereo not shown), for which the “hERG current change (%, negative = inhibition) at 10uM” value is reported as 20.1%. For `O=C(Nc1ccc(Cc2ccc(NC(=O)C3CC3)c(O)c2)cc1O)C1CC1` the value was 8.31%; for `NNC(=O)Cn1nc(Cc2ccccc2)n(N)c1=O`, 8.22%; for `COc1ccc(N2CCN(C(CNS(=O)(=O)c3ccccc3)c3ccccc3)CC2)cc1` (stereo not shown), -22.5%. With `O=C(O)c1ccccc1S(=O)(=O)NCC(O)COC1CCCCC1` (stereo not shown), the “hERG current change (%, negative = inhibition) at 10uM” value is on record as -2.65%.

In the case of `CC(C)C(=O)N1CCN(c2ccc([N+](=O)[O-])cc2Cl)CC1`, the “hERG current change (%, negative = inhibition) at 10uM” value is -30.9%. For `O=C(CO/N=C/c1ccc(Cl)cc1Cl)NNC(=O)c1ccc(Cl)cc1Cl` the value was 3.17%.

For `CCOC(=O)N1CCN(c2cc(C)c(C(C)=O)cc2F)CC1`, the “hERG current change (%, negative = inhibition) at 10uM” value turned out to be 2.71%. For `Cn1c(SCC(=O)Nc2ccccc2C(F)(F)F)nc2c(c1=O)SCC2` the value was -57%; for `C=CCc1ccccc1OCC(O)CN1CCN(CCO)CC1.Cl` (stereo not shown), 11.3%; for `CCC(C)NC(=O)CSc1nnc(-c2cc(-c3cccs3)nc3ccccc23)o1` (stereo not shown), -0.833%.

As to `CCC1=NN2C(=N)/C(=C/c3cc(C)n(-c4ccccc4)c3C)C(=O)N=C2S1`, the “hERG current change (%, negative = inhibition) at 10uM” value is 16.2%. Consider `CC(=O)Oc1ccc(-c2cc3ccccc3oc2=O)cc1`, for which the “hERG current change (%, negative = inhibition) at 10uM” value was found to be 0.436%. Regarding `CCNC(=O)CC1C(=O)N(c2ccccc2)C(=O)N1CCC(C)C` (stereo not shown), the “hERG current change (%, negative = inhibition) at 10uM” value was 5.26%. Consider `CCOP(=O)(c1ccccc1)c1nc(-c2ccccc2Cl)oc1N1CCCCC1` (stereo not shown), for which the “hERG current change (%, negative = inhibition) at 10uM” value is reported as -11.4%. For `O=C(c1cccs1)N1CCCC(N2CCN(c3cccc(C(F)(F)F)c3)CC2)C1` (stereo not shown) the value was -68.4%. For `CSCC[C@H](NC(=O)COc1ccc(Cl)cc1)c1nc2ccccc2[nH]1` the value was -56.5%; for `Cc1ccc(NC(=O)C2C3C=CC4(O3)C2C(=O)N(CCCN2CCCCC2)C4C(=O)NC2CCCCC2)cc1Cl` (stereo not shown), 16.3%; for `CC(C)NC(=O)c1cc(-c2ccco2)nn1-c1ccc(Cl)cc1`, -27.4%. On to `CCOc1ccc(N2CC(C(=O)OCC(=O)c3ccc(OC)cc3)CC2=O)cc1` (stereo not shown), for which the “hERG current change (%, negative = inhibition) at 10uM” value is -56%. For `c1csc(-c2nc3ccccn3c2NC2CCCCC2)c1` the value was 8.81%. For `O=C(NN1CC(C(=O)OCc2ccc(Cl)cc2Cl)CC1=O)c1ccccc1` (stereo not shown) the value was -16.5%. For `CCN1CCCC1CN(Cc1cc2ccc(C)c(C)c2[nH]c1=O)C(=O)Nc1ccccc1OC` (stereo not shown) the value was -63.3%; for `Cc1ccc(S(=O)(=O)NC(CC(=O)NCC2CCCO2)c2ccco2)cc1` (stereo not shown), 24.9%; for `COc1ccc(S(=O)(=O)NCCc2nnc3ccc(SCC(=O)Nc4nc(C)cs4)nn23)cc1`, 25.3%.

Regarding `CCOc1ccc(Cn2ccnc2CCl)cc1[N+](=O)[O-]`, the “hERG current change (%, negative = inhibition) at 10uM” value is on record as -33.2%. Consider `CCOC(=O)c1nc(Nc2cc(Cl)ccc2OC)c2ccccc2n1`, for which the “hERG current change (%, negative = inhibition) at 10uM” value is given as 6.83%.

With `COc1ccc(N(CC(=O)N2CCN(Cc3ccc4c(c3)OCO4)CC2)S(C)(=O)=O)cc1OC`, the “hERG current change (%, negative = inhibition) at 10uM” value came out at 9.47%. For `O=C(CNC(=O)c1ccc(Br)o1)NCc1ccccc1` the value was 6.66%; for `Fc1cnc(Cl)nc1N1CCN(c2ccccc2)CC1`, -17.4%. For `COc1ccc(OC)c(CN2CCN(C(=O)c3cccc(S(=O)(=O)Nc4ccc(C)cc4)c3)CC2)c1` the value was -34.6%; for `NNC(=O)COc1ncn(-c2ccccc2)n1`, 18%. In the case of `O=C(c1ccccc1)c1ccc(OCC(O)CN2CCN(Cc3ccccc3)CC2)cc1` (stereo not shown), the “hERG current change (%, negative = inhibition) at 10uM” value was -73.4%. For `COc1cc(CN2CCN(Cc3cn(C)c4ccccc34)CC2CCO)cc(OC)c1` (stereo not shown) the value was -43.7%; for `O=C(Cc1ccccc1F)NC1CCCN(Cc2ccc(Cl)cc2)C1` (stereo not shown), -33.7%; for `COc1cc(/C=C/c2ccc3cccc(O)c3n2)ccc1O`, -0.305%.
